Results from PubChem BioAssay (NCATS).
Several values for one entry are separate records, joined by “and”; a condition that tells them apart may be missing. Equal entries are not always repeated. Records with an inconclusive call do not appear. Activity calls are given as the source filed them. Unless noted, calls come from the whole dose curve; as a rule, active = well fitted curve in the direction sought with a large enough effect; inconclusive = small, poorly fitted or top-dose-only effect, or another doubt; inactive = no such curve, though single readings can be large; an effect the other way counts as inactive or inconclusive.

Key:
[1] = Cell Viability - HepG2 (AID 433; calls by dose curve;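 note: potency is the fitted concentration of half-maximal effect; potency for ATP loss meaning cytotoxicity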); conditions: qHTS
Summary of the method: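 In this qHTS format, a 40 h, 37 °C compound incubation of HepG2 cells in complete medium precedes a 20 min CellTiter-Glo step at room temperature. Tamoxifen and doxorubicin serve as positive controls; Hill-equation fits yield AC50.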

[2] = Cell Viability - MRC5 (AID 434; calls by dose curve;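 note: potency is the fitted concentration of half-maximal effect; potency reflects cytotoxicity seen as loss of intracellular ATP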); conditions: MRC5 lung fibroblast viability, qHTS
Summary of the method: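 MRC5 normal human lung fibroblasts (1500/well) were treated with compounds for 40 hr at 37 °C in complete medium, and viable cells were measured as intracellular ATP by CellTiter-Glo luminescence. AC50 came from Hill fits, normalized to DMSO and 100 uM tamoxifen.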

[3] = Cell Viability - SK-N-SH (AID 435; calls by dose curve;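 note: potency is the fitted concentration of half-maximal effect; compound exposure lasted 40 h at 37 °C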); conditions: SK-N-SH neuroblastoma cell viability qHTS
Summary of the method: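 Human neuroblastoma line, 40 h exposure at 37 °C, ATP quantified via luciferase luminescence; DMSO and 100 uM tamoxifen define 0 and 100% inhibition for AC50 fitting.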

[4] = Cell Viability - N2a (AID 540); conditions: N2a mouse neuroblastoma cell viability; activity change, negative = cytotoxicity: at 92.2 µM (top of the series);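 note: plate controls were DMSO alone for no effect and tamoxifen control for full effect; nearly all actives have a fitted effect of over 45% in size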
Summary of the method: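 Mouse neuroblastoma N2a cells, 1500/well, exposed to compounds 40 h at 37 °C in complete medium. Viability measured as cellular ATP by CellTiter-Glo luminescence; AC50 from Hill fits of concentration-response.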

[5] = Cell Viability - Renal Proximal Tubule (AID 545); conditions: renal proximal tubule cells viability, primary cells of rat origin; at 91.7 µM (top of the series); note: nearly all actives have a fitted effect of over 40% in size
Summary of the method: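 In this qHTS format, normal rat kidney-derived proximal tubule cells in complete culture medium receive compound titrations, then sit 40 hours at 37 °C before luciferase-based ATP quantitation; potency is reported as AC50 from concentration-response curves.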

[6] = Cell Viability - Mesenchymal (AID 546); conditions: mesenchymal cells viability, qHTS; activity change, negative = cytotoxicity: at 91.7 µM (top of the series);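 note: cells exposed to compound for 40 hours before reading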
Summary of the method: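 Normal human renal glomerulus-derived kidney mesenchymal cells, 1000 per well in complete medium, were treated with compounds for 40 hr at 37 °C. Viability was read as intracellular ATP by CellTiter-Glo luminescence; AC50 values came from Hill-equation fits of qHTS concentration-response data.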

[7] = Cellular Toxicity (caspase-3) HepG2 (AID 654); conditions: HepG2 caspase-3 activation, luminescence, 0% = DMSO only, 100% = tamoxifen; series mostly up to 92.2 µM;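 note: cells exposed to compound for 16 hours before reading; 0% = DMSO alone and 100% = caspase signal from 100 µM tamoxifen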
Summary of the method: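 HepG2 cells (1500/well) were treated 16 h at 37 °C in complete medium, then caspase 3/7 activity was read by Caspase-Glo luminescence. Data were normalized to DMSO and 100 uM tamoxifen; AC50 came from Hill-equation fits of qHTS concentration-response.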

[8] = Cellular Toxicity (caspase-3) Jurkat (AID 655); conditions: Jurkat caspase-3 activation, luminescence, DMSO = 0%, tamoxifen = 100%; at 92.2 µM (top of the series);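 note: cells exposed to compound for 16 h at 37 °C before reading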
Summary of the method: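 qHTS in human Jurkat T-cell leukemia line: 16 hr compound treatment at 37 °C, caspase-3/7 activity measured by Caspase-Glo luminescence. AC50 derived from Hill equation.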

[9] = Cellular Toxicity (caspase-3) HUV-EC-C (AID 656); conditions: HUV-EC-C cells, caspase-3 activation (apoptosis), vehicle = 0, 100 µM tamoxifen = 100%; series mostly up to 92.2 µM
Summary of the method: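 Concentration-dependent caspase 3/7 induction was assessed in HUV-EC-C cells exposed for 16 hours. Data scaled between DMSO and tamoxifen (100 uM) controls.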

[10] = Cellular Toxicity (caspase-3) SHSY5Y (AID 657); conditions: SH-SY5Y caspase-3 activation, DMSO zero, 10 µM staurosporine = 100%; series mostly up to 91.7 µM
Summary of the method: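 Readout: caspase-cleaved peptide-aminoluciferin substrate driving luciferase light in SH-SY5Y neuroblastoma cells after 16 h treatment. Response normalized to DMSO and 10 uM staurosporine controls.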

[11] = Cellular Toxicity (caspase-3) BJ (AID 658); conditions: BJ fibroblasts, luminescence, normalized: DMSO 0%, staurosporine 100%; series mostly up to 91.7 µM
Summary of the method: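 Luminescent aminoluciferin-substrate cleavage reports caspase 3/7 activity in normal human BJ fibroblasts after 16 hr compound exposure at 37 °C. Normalized to DMSO (basal) and 10 uM staurosporine (100%); AC50 from Hill fit of concentration-response.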

[12] = Cellular Toxicity (caspase-3) MRC-5 (AID 659); conditions: MRC-5 cells, luminescence, normalized: DMSO 0%, 10 µM staurosporine 100%; series mostly up to 91.7 µM
Summary of the method: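 Luminescence from caspase-cleaved aminoluciferin substrate (Caspase-Glo 3/7, 1 hr RT) reports caspase 3/7 activity in MRC-5 lung fibroblasts after 16 hr compound exposure. Normalized to DMSO basal and 10 uM staurosporine as 100%; AC50 from Hill fits.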

[13] = Cellular Toxicity (caspase-3) Mesangial (AID 660); conditions: mesangial cells, normalized: DMSO 0%, 100 µM tamoxifen 100%; series mostly up to 91.7 µM;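 note: cells exposed to compound for 16 h before the caspase read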
Summary of the method: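 Human renal glomerular mesangial cells, 1000/well, 5 h at 37 C before 16 h compound treatment. Caspase-Glo 3/7 luminescence after 20 min; normalized to DMSO and 100 uM tamoxifen, AC50 from Hill fit.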

[14] = Cellular Toxicity (caspase-3) SK-N-SH (AID 661); conditions: SK-N-SH caspase-3 activation, qHTS, DMSO as zero, staurosporine as full; series mostly up to 91.7 µM
Summary of the method: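 Human SK-N-SH neuroblastoma cells, 1500/well, were exposed to compounds for 16 hours at 37 °C. Caspase-Glo 3/7 luminescence was normalized to DMSO (basal) and 10 uM staurosporine (100%), and AC50 came from a Hill fit.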

[15] = Cellular Toxicity (caspase-3) H-4-II-E (AID 663); conditions: H-4-II-E rat hepatoma; Potency: caspase-3 activation; series mostly up to 92.2 µM;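 note: cells exposed to compound for 16 hr before readout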
Summary of the method: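 Luminescence from caspase-cleaved aminoluciferin substrate, read 20 min after reagent addition, reports caspase 3/7 activation in rat H-4-II-E cells after 16 hr compound exposure. Normalized to DMSO (basal) and 100 uM tamoxifen (100%); AC50 from Hill fits.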

[16] = Cellular Toxicity (caspase-3) Hek293 (AID 664); conditions: HEK293 caspase-3 activation, DMSO = 0%, 100 µM tamoxifen = 100%; series mostly up to 92.2 µM;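 note: cells exposed to compound for 16 h at 37 °C before readout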
Summary of the method: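 HEK293 cells in complete medium treated 16 h at 37 °C, then Caspase-Glo 3/7 luminescence read after 20 min at room temperature. Normalized to DMSO and 100 uM tamoxifen; AC50 from Hill fit of concentration-response.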

[17] = Cellular Toxicity (caspase-3) N2a (AID 665); conditions: N2a cells, luminescence, normalized: DMSO 0%, 10 µM staurosporine 100%; series mostly up to 92.2 µM;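 note: compound exposure lasted 16 h at 37 °C before readout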
Summary of the method: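 Mouse N2a neuroblastoma cells, 1500 per well, treated 16 h at 37 °C in complete medium; caspase-3/7 activity by Caspase-Glo luminescence after 1 h. Normalized to DMSO and 10 uM staurosporine; AC50 from Hill fits.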

[18] = biological target: Peroxisome proliferator-activated receptor gamma (Homo sapiens) (UniProt P37231); test: qHTS assay for small molecule agonists of peroxisome proliferator-activated receptor gamma signaling (AID 588536; active = well fitted curve in the direction sought with a large enough effect in the signal ratio, with a control signal flat, not every such curve was filed as active; the % refers to the signal ratio;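 note: 0% = DMSO basal wells and 100% = rosiglitazone at 2 µM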); conditions: HEK293 PPARg-UAS-bla, beta-lactamase ratio, 16 h, percent of rosiglitazone response, DMSO as zero; series mostly up to 76.7 µM
Summary of the method: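 Ratiometric blue/green fluorescence (405 nm excitation; 460 and 530 nm emission) from CCF4-loaded HEK293 reporter cells serves as signal. Exposure to test compounds lasts 16 h at 37 C in medium containing 1% charcoal/dextran-treated serum.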

[19] = biological target: Voltage-gated inwardly rectifying potassium channel KCNH2 (Homo sapiens) (UniProt Q12809); test: qHTS Assay for Small Molecule Inhibitors of the Human hERG Channel Activity (AID 588834); conditions: U2OS BacMam hERG, FluxOR thallium flux fluorescence; series mostly up to 92.2 µM;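 note: top concentration of the series differs between compounds; % is set by controls: 0 for no effect and ±100 for the full control effect; lower thallium flux fluorescence means stronger hERG block; nearly all actives have a fitted effect of over 50% in size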
Summary of the method: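 Blockade is seen as reduced FluxOR thallium-flux fluorescence in U2OS cells expressing hERG from a BacMam construct, in Opti-MEM with 2% FCS. Concentration-response data fitted to the Hill equation for AC50.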

[20] = qHTS assay for small molecule activators of the p53 signaling pathway (AID 651743; active = well fitted activation curve with a large enough effect in the signal ratio, not every such curve was filed as active; the % refers to the signal ratio; note: % of control where 0% means no effect); conditions: HCT-116 p53RE-bla, beta-lactamase FRET ratio, 16 h; activation: stronger effect = higher value
Summary of the method: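 Cell-based beta-lactamase reporter (p53 response elements, HCT-116 background). After a 5-hour preincubation, cells received compound for 16 hours at 37 C; substrate development ran 2 hours at room temperature.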

Chain of Peroxisome proliferator-activated receptor gamma (Homo sapiens) (P37231 whole entry, looked up): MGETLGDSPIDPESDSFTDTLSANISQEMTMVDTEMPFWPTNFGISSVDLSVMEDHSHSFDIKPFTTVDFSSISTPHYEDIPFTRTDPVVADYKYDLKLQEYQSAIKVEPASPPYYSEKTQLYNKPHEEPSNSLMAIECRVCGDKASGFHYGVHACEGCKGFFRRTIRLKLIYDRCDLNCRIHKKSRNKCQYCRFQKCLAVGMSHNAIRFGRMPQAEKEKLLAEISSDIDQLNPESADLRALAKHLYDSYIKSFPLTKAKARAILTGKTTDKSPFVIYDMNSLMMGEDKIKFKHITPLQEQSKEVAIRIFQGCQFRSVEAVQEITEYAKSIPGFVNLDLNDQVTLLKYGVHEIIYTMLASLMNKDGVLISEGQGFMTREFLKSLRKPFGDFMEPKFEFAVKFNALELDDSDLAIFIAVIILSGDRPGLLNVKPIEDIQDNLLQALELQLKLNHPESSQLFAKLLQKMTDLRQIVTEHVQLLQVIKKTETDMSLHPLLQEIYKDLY
Chain of Voltage-gated inwardly rectifying potassium channel KCNH2 (Homo sapiens) (Q12809 whole entry, looked up): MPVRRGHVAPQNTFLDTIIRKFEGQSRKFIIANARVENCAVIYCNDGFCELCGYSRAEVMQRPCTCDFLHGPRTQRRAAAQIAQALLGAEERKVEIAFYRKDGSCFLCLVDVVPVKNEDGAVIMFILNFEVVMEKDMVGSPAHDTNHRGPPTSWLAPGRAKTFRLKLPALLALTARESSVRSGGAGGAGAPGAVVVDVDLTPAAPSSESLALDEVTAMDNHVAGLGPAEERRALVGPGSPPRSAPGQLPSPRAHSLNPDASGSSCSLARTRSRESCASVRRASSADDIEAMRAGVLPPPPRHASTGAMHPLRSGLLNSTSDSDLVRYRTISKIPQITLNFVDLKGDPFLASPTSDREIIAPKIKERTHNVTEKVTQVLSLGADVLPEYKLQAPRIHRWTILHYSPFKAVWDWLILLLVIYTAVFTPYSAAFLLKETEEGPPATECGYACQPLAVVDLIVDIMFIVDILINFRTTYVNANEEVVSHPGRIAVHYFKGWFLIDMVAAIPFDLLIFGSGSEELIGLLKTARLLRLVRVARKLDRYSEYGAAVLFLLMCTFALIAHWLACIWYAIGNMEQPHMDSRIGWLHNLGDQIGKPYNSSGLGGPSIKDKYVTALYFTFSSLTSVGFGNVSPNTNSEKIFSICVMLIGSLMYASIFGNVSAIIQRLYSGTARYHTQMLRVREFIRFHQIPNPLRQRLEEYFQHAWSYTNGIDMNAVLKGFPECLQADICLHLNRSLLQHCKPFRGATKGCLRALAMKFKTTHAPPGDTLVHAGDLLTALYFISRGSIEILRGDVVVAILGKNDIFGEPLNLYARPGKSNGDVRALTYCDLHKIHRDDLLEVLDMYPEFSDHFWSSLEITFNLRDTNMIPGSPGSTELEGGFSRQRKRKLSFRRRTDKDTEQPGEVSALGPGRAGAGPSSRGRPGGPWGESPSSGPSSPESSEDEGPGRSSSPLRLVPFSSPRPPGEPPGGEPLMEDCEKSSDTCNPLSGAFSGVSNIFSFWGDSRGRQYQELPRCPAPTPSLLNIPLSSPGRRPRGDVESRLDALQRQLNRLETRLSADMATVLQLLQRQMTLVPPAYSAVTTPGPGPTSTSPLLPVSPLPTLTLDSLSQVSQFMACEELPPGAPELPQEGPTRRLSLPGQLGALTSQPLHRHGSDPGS

COc1ccc(/C=C/c2cc(OC)cc(=O)o2)cc1
inactive: Potency [1] > 92 µM | Potency [2] > 92 µM | Potency [3] > 92 µM | activity change, negative = cytotoxicity [4] -11.5% | activity change, negative = cytotoxicity [5] -20.5% | activity change, negative = cytotoxicity [6] -3.53% | outcome [7] | caspase-3 activation [8] -4.41% | outcome [9] | outcome [10] | outcome [11] | outcome [12] | outcome [13] | outcome [14] | Potency [15] | outcome [16] | outcome [17] | outcome [18] | Potency [19] | activation [20] 10.5%

C=C(C)C1CC=C(C)C(O)C1 (stereo not drawn)
inactive: Potency [1] > 92 µM | Potency [2] > 92 µM | Potency [3] > 92 µM | activity change, negative = cytotoxicity [4] -0.158% | activity change, negative = cytotoxicity [5] 6.86% | activity change, negative = cytotoxicity [6] 2.7% | outcome [7] | caspase-3 activation [8] -2.18% | outcome [9] | outcome [10] | outcome [11] | outcome [12] | outcome [13] | outcome [14] | Potency [15] | outcome [16] | outcome [17] | outcome [18] | Potency [19] | activation [20] -1.04%

C=CCc1ccc(OC)c(OC)c1
inactive: Potency [1] > 92 µM | Potency [2] > 92 µM | Potency [3] > 92 µM | activity change, negative = cytotoxicity [4] -13.8% | activity change, negative = cytotoxicity [5] -5.61% | activity change, negative = cytotoxicity [6] -7.19% | outcome [7] | caspase-3 activation [8] -0.00061% | outcome [9] | outcome [10] | outcome [11] | outcome [12] | outcome [13] | outcome [14] | Potency [15] | outcome [16] | outcome [17] | outcome [18] | Potency [19] | activation [20] 0.847% and -0.413%

CCCCCCCCCCCC(=O)O
inactive: Potency [1] > 92 µM | Potency [2] > 92 µM | Potency [3] > 92 µM | activity change, negative = cytotoxicity [4] -16.1% and -7.4% | activity change, negative = cytotoxicity [5] -7.81% and -14% | activity change, negative = cytotoxicity [6] -0.623% and 0.657% | outcome [7] | caspase-3 activation [8] -6.31% and -4.32% | outcome [9] | outcome [10] | outcome [11] | outcome [12] | outcome [13] | outcome [14] | Potency [15] | outcome [16] | outcome [17] | Potency [19]
